# Experimental data taken from PubChem BioAssay.
# Unmarked numbers belong to inactive results. How the calls were made is not given here.
# Molecular target: L-lactate dehydrogenase (Plasmodium falciparum (isolate CDC / Honduras)) (UniProt Q27743)
# Test: PfLDH activity inhibition – cell lysate, 3D7 strain, counter-screen for P. falciparum growth inhibition project (AID 2304);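 further: 0% = vehicle and 100% = reference inhibitor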
# Settings: P. falciparum 3D7 crude extract, LDH APAD/NBT absorbance; at 2 µM; stronger effect = higher value
# L-lactate dehydrogenase (Plasmodium falciparum (isolate CDC / Honduras)), sequence (Q27743 whole entry, looked up): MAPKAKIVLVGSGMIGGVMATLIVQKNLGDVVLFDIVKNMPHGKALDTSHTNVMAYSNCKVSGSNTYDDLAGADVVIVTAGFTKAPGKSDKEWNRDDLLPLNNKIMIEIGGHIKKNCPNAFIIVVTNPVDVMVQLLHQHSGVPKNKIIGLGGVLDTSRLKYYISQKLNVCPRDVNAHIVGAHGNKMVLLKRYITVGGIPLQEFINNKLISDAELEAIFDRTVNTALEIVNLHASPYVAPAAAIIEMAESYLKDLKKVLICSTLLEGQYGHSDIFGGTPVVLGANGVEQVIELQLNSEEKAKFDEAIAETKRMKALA
row,Compound,inhibition [%]
1,C[C@@H]1CC[C@H](NC(=O)[C@H](CC2CCCC2)NC(=O)N2CCNCC2)C(=O)CN1S(=O)(=O)c1ccccn1,-2
2,O=C(Nc1cccc(C(F)(F)F)c1)c1cccc(S(=O)(=O)NCC2CCN(CC3CCCCC3)CC2)c1,0
3,CCc1cn2c3c(cc(C(=O)N[C@@H](Cc4ccccc4)[C@H](O)CNC(C)C)cc13)N(C)S(=O)(=O)C2,8
4,O=C(NCCc1cccc(F)c1)c1ccc(N2CCN(c3ccncc3)CC2)cn1,-3
5,CCc1cn2c3c(cc(C(=O)N[C@@H](Cc4ccccc4)[C@H](O)CNC4CC4)cc13)N(CC)S(=O)(=O)CC2,-3
6,CC(C)(CNCc1cccc(Oc2ccccc2)c1)c1nc(-c2ccc(Cl)c(O)c2)c(-c2ccnc(N)n2)[nH]1,4
7,O=C(Nc1cccc(CN2CCCN(Cc3ccc(O)cc3)CC2)c1)c1cc2ccccc2s1,-7
8,Cc1nc(-c2cccc(Nc3nccc(NCC(O)c4ccccc4C(F)(F)F)n3)c2)cs1 (stereo not given),5
9,O=C(CCc1ccccc1)N[C@H](Cc1c[nH]c2ccccc12)C(=O)N1CCC(NCc2ccc3c(c2)Cc2ccccc2-3)CC1,-6
10,Cc1nn(CC(C)C)c2sc(C(=O)N3CCN(S(=O)(=O)c4ccc(C#N)cc4)CC3)cc12,-2
11,Cc1cnc(C(=O)Nc2ccc3c(c2)CCCN(Cc2c[nH]c4cnccc24)C3)cn1,-3
12,COc1ccc(-n2ccnc2SCC(=O)Nc2cc(C(F)(F)F)ccc2Cl)c(OC)c1,-8
13,CCCC(=O)Nc1ccc(OCCN(Cc2ccccc2OC(F)(F)F)c2ccc(C(F)(F)F)c(C#N)c2)cc1,-1
14,CC(C)c1cccc(OCC2CCN(c3ncc(C(=O)Nc4ccccc4)cc3Cl)CC2)c1,-2
15,CN(C)C(=O)c1cc(CNCc2ccccc2)ccc1-c1cccc(CNCc2ccc(-c3ccccc3)cc2)c1,-3
16,O=C(Nc1ccc(C(=O)N(Cc2ccc3c(c2)OCO3)C2CCCC2)cc1)c1cccs1,4
17,CN1CCN(c2cc(NC(=O)Nc3ccc(-c4ccncc4)c(Cl)c3)ccc2Br)CC1,2
18,COc1ccc2nccc([C@@H](O)CN3CCC(NCc4cc5ccccn5n4)CC3)c2c1,-8
19,CCCCN1CCN(CC(O)CNC(=O)Nc2ccc(Cl)cc2)CC1 (stereo not given),-3
20,CCCC(CNCc1cccc(OCC)c1)CNc1cc(=O)c2ccccc2[nH]1 (stereo not given),4

row,Compound,inhibition [%]
1,NS(=O)(=O)c1cccc(-c2ccc3c(=O)[nH]cnc3c2)c1,4
2,Cc1c(Oc2ccc(-n3ccnc3)cc2)ncnc1N1CCC2(CC1)CNCc1ccccc12,-3
3,CCOC(=O)N[C@@H]1CN[C@@H](C#Cc2cc3c(Nc4ccc(OCc5cccc(F)c5)c(Cl)c4)ncnc3s2)C1,-3
4,Cc1cccc2[nH]c(-c3ccc(-c4cccc(NC(=O)Nc5ccsc5)c4)s3)nc12,-3
5,CC(CNc1nc(NCC(c2ccccc2)c2ccccc2)c2[nH]cnc2n1)c1ccccc1 (stereo not given),-8
6,c1cc2c3c(cccc3c1)NC(CCCCCCCCC1=Nc3cccc4cccc(c34)N1)=N2,0
7,Clc1ccc(-c2[nH]c3ccccc3c2CN2CCC(N3CCCCC3)CC2)cc1,5
8,N#Cc1ccc2[nH]cc(CN3CCC4(CC3)CN(CCNCc3ccccc3)C(=O)CO4)c2c1,1
9,COc1ccc2cc(C(c3nnnn3CC3CCCO3)N3CCc4ccccc43)c(=O)[nH]c2c1 (stereo not given),-1
10,CC1CN(c2ccc(NC(=O)c3cccs3)cc2)CCN1Cc1cccc(F)c1 (stereo not given),0
11,NC1=NC(c2ccccc2)N(c2ccccc2)C(N)=N1 (stereo not given),2
12,Cc1[nH]c2ccccc2c1C1CCN(CCCCNC(=O)c2ccc(-c3ccc(C#N)cc3)cc2)CC1,-3
13,Cc1nc2nc(N)nc(N)c2c(C)c1Cc1cccc(C(F)(F)F)c1,-2
14,O=C(Nc1ccc2nc(-c3ccccc3)[nH]c2c1)c1cc(-c2ccc3c(c2)OCCO3)n[nH]1,-2
15,CC1(C)CN(CCC2CCC(NC(=O)/C=C/c3ccccc3F)CC2)Cc2ccc(C#N)cc21 (stereo not given),-3
16,COc1cc(NC(=O)/C=C/c2cc3ccccc3n2C)ccc1OCCN(C(C)C)C(C)C,4
17,O=C(Nc1ccc2ccccc2n1)c1ccccc1-c1ccccc1,0
18,COc1cc(NC(=O)c2sc(-c3ccc(Cl)cc3)cc2NC(=O)c2cccc(N(C)C)c2)ccc1OCCN1CCCC1,-3
19,COc1cc(NC(=O)/C=C/c2cc(F)cc(F)c2F)cc(OCCN2CCN(CCN3CCOCC3)CC2)c1,0
20,CCOC(=O)c1ccc(NC(=O)N[C@@H](Cc2ccccc2)C(=O)NC2CCN(Cc3ccc(O)c(OC)c3)C2)cc1 (stereo not given in full),-2
